SMILES strings stand for the structures.

The target of test [1] is Tyrosine-protein kinase SYK (Homo sapiens) (UniProt P43405). The following applies: at 1 µM.
Test [2] has as its target T1, Tyrosine-protein kinase Tec (Homo sapiens) (UniProt P42680).
T1 sequence (whole entry): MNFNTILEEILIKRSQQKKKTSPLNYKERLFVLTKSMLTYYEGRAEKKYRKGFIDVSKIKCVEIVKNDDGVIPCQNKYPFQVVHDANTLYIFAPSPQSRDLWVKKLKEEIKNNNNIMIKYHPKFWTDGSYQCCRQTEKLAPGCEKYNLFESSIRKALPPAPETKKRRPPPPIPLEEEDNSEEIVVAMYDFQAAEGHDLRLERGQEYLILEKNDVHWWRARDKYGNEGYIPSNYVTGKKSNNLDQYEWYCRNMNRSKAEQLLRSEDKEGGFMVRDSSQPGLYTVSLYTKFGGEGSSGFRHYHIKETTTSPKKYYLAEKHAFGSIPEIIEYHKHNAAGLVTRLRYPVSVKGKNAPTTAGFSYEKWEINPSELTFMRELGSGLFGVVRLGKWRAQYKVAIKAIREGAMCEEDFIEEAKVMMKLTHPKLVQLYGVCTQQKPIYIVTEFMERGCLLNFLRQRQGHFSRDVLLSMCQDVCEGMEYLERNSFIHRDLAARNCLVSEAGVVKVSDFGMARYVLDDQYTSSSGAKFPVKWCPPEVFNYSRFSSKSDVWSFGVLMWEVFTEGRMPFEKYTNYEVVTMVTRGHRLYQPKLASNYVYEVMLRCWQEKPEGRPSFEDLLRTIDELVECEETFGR
Conditions: at 0.1 µM.

Test [3] has as its target T1, Tyrosine-protein kinase Tec (Homo sapiens). The following applies: at 1 µM.
The target in test [4] is Angiopoietin-1 receptor (Homo sapiens) (UniProt Q02763). The following applies: at 0.1 µM.
Test [5] has the same target. The following applies: at 1 µM.
Test [6] addresses T2, Non-receptor tyrosine-protein kinase TNK1 (Homo sapiens) (UniProt Q13470).
T2 sequence (whole entry): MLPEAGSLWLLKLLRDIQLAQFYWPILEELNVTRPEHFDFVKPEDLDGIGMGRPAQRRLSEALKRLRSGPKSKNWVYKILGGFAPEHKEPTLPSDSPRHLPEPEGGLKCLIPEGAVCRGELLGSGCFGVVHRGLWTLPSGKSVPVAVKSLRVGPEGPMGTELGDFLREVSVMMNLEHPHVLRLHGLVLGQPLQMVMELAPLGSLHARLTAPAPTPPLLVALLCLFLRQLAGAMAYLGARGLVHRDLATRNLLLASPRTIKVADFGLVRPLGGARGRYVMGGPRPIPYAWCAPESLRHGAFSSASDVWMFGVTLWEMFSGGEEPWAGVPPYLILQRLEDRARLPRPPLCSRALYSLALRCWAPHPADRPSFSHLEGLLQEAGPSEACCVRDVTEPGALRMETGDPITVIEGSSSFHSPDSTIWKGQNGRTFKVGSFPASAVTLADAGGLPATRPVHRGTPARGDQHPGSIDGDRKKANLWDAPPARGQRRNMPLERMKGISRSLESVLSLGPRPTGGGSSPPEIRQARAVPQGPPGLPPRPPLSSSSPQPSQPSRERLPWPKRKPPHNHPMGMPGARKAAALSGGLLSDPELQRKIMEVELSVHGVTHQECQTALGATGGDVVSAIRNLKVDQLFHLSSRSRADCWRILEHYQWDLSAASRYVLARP
The following applies: at 0.1 µM.

The target in test [7] is T2, Non-receptor tyrosine-protein kinase TNK1 (Homo sapiens). Conditions: at 1 µM.
Test [8] concerns the target Activated CDC42 kinase 1 (Homo sapiens) (UniProt Q07912). Conditions: at 0.1 µM.
For test [9] the target is unchanged. Conditions: at 1 µM.
Test [10] addresses High affinity nerve growth factor receptor (Homo sapiens) (UniProt P04629). The following applies: at 0.1 µM.

Angiopoietin-1 receptor (Homo sapiens), sequence (Q02763 whole entry): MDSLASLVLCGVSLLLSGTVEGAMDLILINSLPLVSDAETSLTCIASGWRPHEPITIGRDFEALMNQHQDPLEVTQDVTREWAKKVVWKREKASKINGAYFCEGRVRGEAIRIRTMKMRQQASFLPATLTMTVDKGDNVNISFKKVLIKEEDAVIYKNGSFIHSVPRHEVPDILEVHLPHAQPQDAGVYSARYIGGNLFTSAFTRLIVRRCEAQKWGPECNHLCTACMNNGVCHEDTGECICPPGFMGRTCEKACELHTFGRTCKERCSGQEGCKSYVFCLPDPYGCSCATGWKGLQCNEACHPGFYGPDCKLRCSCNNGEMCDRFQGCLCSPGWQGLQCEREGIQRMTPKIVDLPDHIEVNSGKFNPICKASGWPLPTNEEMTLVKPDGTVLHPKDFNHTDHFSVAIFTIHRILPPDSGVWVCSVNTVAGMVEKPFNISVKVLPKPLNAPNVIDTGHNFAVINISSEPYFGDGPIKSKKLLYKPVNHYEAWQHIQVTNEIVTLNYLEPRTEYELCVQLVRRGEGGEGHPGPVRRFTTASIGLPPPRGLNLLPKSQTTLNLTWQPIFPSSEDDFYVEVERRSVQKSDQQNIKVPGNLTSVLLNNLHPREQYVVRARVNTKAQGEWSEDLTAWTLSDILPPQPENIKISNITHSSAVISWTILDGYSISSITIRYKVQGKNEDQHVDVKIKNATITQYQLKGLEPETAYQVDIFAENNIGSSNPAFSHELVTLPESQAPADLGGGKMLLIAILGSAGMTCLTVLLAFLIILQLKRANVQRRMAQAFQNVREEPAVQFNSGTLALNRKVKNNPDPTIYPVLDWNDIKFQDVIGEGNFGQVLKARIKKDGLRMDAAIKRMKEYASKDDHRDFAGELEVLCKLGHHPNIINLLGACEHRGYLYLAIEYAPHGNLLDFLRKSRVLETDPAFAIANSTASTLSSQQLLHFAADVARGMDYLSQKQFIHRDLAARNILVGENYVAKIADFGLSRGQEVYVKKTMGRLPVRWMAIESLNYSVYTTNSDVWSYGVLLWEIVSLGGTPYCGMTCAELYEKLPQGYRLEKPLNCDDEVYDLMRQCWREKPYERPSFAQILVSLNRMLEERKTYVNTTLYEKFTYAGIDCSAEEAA
Activated CDC42 kinase 1 (Homo sapiens), sequence (Q07912 whole entry, looked up): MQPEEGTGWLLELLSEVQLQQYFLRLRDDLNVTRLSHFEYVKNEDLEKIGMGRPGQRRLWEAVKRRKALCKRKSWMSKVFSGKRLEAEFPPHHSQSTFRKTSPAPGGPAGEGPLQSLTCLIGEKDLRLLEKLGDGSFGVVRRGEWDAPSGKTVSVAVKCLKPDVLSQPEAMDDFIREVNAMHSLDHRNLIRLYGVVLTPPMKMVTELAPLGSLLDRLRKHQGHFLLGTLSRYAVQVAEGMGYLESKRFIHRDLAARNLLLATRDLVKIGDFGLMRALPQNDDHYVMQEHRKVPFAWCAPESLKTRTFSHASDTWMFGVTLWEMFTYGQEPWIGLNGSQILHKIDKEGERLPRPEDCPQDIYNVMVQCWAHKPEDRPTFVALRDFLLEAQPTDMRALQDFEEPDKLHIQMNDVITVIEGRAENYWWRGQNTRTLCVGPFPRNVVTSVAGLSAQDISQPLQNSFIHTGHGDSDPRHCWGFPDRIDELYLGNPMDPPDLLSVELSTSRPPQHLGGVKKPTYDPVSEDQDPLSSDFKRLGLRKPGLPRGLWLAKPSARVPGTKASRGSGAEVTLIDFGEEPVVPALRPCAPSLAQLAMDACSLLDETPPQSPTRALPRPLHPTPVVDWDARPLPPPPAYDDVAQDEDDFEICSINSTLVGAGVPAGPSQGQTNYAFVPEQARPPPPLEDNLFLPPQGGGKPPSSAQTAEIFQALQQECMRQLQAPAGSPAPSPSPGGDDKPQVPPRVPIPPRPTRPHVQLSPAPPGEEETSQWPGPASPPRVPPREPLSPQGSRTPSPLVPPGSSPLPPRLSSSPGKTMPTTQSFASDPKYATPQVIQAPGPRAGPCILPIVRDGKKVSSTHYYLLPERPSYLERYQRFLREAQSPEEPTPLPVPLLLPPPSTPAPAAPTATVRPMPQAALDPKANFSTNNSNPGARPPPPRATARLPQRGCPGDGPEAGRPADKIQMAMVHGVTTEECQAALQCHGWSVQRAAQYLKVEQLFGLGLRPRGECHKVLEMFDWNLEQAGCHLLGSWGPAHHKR
High affinity nerve growth factor receptor (Homo sapiens), sequence (P04629 33-796 limits assumed): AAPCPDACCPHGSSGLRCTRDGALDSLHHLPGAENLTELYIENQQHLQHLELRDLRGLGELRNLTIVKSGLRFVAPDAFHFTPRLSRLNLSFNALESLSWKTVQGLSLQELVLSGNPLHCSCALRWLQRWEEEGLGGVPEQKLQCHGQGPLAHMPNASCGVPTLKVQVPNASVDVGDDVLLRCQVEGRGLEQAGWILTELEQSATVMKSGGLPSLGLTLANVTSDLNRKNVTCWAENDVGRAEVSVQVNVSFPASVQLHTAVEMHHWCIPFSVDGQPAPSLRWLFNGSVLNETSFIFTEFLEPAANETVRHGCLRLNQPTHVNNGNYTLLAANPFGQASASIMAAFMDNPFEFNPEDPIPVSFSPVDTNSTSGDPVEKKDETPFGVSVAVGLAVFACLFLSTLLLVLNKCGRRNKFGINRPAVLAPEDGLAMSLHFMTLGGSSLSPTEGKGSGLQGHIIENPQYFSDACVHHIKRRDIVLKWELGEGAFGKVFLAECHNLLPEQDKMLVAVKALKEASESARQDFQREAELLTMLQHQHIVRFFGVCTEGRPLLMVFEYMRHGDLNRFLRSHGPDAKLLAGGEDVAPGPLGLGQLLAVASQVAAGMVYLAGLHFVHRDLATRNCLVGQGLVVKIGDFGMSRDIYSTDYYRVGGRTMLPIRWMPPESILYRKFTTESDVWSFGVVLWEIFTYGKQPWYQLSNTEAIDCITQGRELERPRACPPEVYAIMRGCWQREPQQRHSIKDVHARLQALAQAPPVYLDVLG

Broadly, the inhibition is the change of the read-out against control, counted positive when it falls. For the compound `Fc1ccc(-c2cc(-c3c[nH]nc3-c3ccccn3)ccn2)cc1`, the inhibition was -0.94% in test [1]; 3.71% in [2]; 3.67% in test [3]; 2.32% in test [4]; 2.49% in test [5]; 3.71% in [6]. Further, the inhibition in test [7] came out at 17.8%; in [8], 2.51%; in test [9], 1.26%; in test [10], 2.16%.

For the compound `Nc1ncc(-c2cccc(S(N)(=O)=O)c2)c2scc(-c3ccc(F)c(Cl)c3)c12`, the inhibition was -4.44% in [1]; 25.8% in test [2]; 75.2% in [3]; 2.99% in test [4]; 11.1% in [5]; 6.81% in test [6]. For the same compound, the inhibition amounted to 36% in test [7], 5.03% in test [8], 36.6% in [9] and 1.33% in [10].

On to `COc1ccc2c(-c3ccnc(Nc4cccc(OC(F)(F)F)c4)n3)cnn2n1`, for which the inhibition is -3.35% in [1]; 6.32% in test [2]; 11.9% in [3]; 1.4% in test [4]; 4.58% in test [5]; 9.21% in test [6]. For the same compound, the inhibition was 45% in [7], 1.32% in [8], 3.83% in test [9] and 4.63% in test [10].

`CNC(=O)c1cccc(C#Cc2cncnc2Nc2ccc(OCc3cccc(F)c3)c(Cl)c2)c1`: the inhibition in test [1] is 0.47%; in [2], 0.86%; in test [3], 2.99%; in [4] it was -0.1%; in [5], 2.32%; in test [6], -0.06%. In addition, the inhibition is 10.8% in test [7], -0.6% in test [8], 0.21% in test [9] and -0.85% in test [10].

For `COc1ccc(CNC(=O)c2ccc(-c3cc(-c4nnc(C)o4)ccc3C)cc2)cc1`, the inhibition in test [1] worked out at 0.6%; in [2], 2.72%; in test [3] it was 3.52%; in [4] it was 3.37%; in test [5] it was 8.26%; in [6] it was 6.31%. Besides, the inhibition was 16% in test [7], 3.84% in test [8], 6% in test [9] and -2.81% in test [10].

For `COc1cc2c(cc1Nc1nc(Nc3ccsc3C(N)=O)c3cc[nH]c3n1)N(C(=O)CN(C)C)CCC2(C)C`, the inhibition was determined as 4.93% in [1]; 5.38% in test [2]; 8.93% in [3]; 1.06% in [4]; 3.63% in [5]; 60.5% in test [6]. Moreover, the inhibition in test [7] was found to be 89.3%; in test [8] it was 6.79%; in [9] it was 43.5%; in [10], 2.83%.

For the compound `CCN1CCC(CC(=O)Nc2n[nH]c3nnc(-c4cccc(F)c4F)cc23)CC1`, the inhibition in [1] was -2.27%; in test [2], 0.83%; in [3], 2.99%; in test [4], 1.5%; in [5], 10.3%; in test [6] it was 1.03%. In addition, the inhibition in [7] is 4.94%; in test [8], 0.46%; in [9] it was 1.64%; in [10], -1.1%.

In the case of `NS(=O)(=O)c1ccc(Nc2ncc(-c3ccccc3)o2)cc1`, the inhibition in test [1] was -1.05%; in test [2] it was 4.68%; in test [3], 7.4%; in test [4], 2.1%; in test [5], 2.98%; in test [6] it was 4.37%. Besides, the inhibition in [7] came to 18.5%; in test [8] it was 1.26%; in test [9] it was 3.09%; in [10], 5.28%.

Consider `CCN(CC)S(=O)(=O)c1ccc(OC)c(Nc2ncc(-c3ccccc3)o2)c1`, for which the inhibition in [1] is -0.04%; in test [2], 2.99%; in [3], 11.9%; in test [4], 4.38%; in test [5], 14%; in [6] it was 15.6%. The inhibition in [7] was 72.1%; in test [8], -0.01%; in test [9] it was 1.62%; in test [10], 4.25%.

For `CCOc1ccc2c(-c3ccnc(Nc4cccc(C(F)(F)F)c4)n3)cnn2n1`, the inhibition in [1] was -6.38%; in [2], -0.08%; in test [3], 4.44%; in test [4], 1.3%; in [5], 7.44%; in [6], -0.72%. The inhibition in [7] stood at 14.7%; in [8], 0.55%; in [9] it was 0.5%; in [10], 0.72%.

`COc1cc(N2CCN(C(C)C)CC2)ccc1Nc1nc(Nc2ccc(F)cc2C(N)=O)c2cc[nH]c2n1`: the inhibition in [1] worked out at 35.9%; in test [2], 6.32%; in [3], 3.59%; in test [4], 4.35%; in test [5], 3.7%; in test [6], 34.7%. Besides, the inhibition was 74.1% in [7], 10.8% in test [8], 61.7% in [9] and -1.19% in [10].

For `Cc1cccc2c1NC(=O)/C2=N\Nc1ccc(S(N)(=O)=O)cc1`, the inhibition was -1.74% in test [1]; 5.22% in test [2]; 7.22% in test [3]; 1.65% in test [4]; 1.24% in test [5]; 2.15% in [6]. Moreover, the inhibition in test [7] was 5.82%; in test [8] it was 1.06%; in test [9], 1.59%; in test [10] it was 4.96%.

On to `COc1ccc(-c2cc3c(N)ncnc3o2)cc1`, for which the inhibition is -0.57% in [1]; -1.03% in test [2]; 3.07% in test [3]; 2.49% in test [4]; 2.73% in [5]; -0.85% in test [6]. For the same compound, the inhibition in test [7] was 6.1%; in [8] it was -0.17%; in [9] it was 1.96%; in test [10], -0.83%.

Regarding `COc1ccc(-c2oc3ncnc(N)c3c2-c2ccc(NC(=O)Nc3cc(C(F)(F)F)ccc3F)cc2)cc1`, the inhibition in test [1] was -8.92%; in test [2] it was 5.43%; in test [3] it was 14%; in test [4] it was 79.3%; in test [5] it was 86.1%; in [6] it was 21%. Also, the inhibition in [7] came to 85.3%; in [8], 4.09%; in test [9], 9.81%; in test [10], 71.1%.

Take `CCn1c(-c2nonc2N)nc2cnc(Oc3cccc(NC(=O)c4ccc(N(C)C)cc4)c3)cc21`: the inhibition in test [1] came to 0.64%; in [2], 3.07%; in test [3] it was 2.35%; in test [4], 2.52%; in [5] it was 4.62%; in test [6], 6.05%. Also, the inhibition in test [7] came to 6.93%; in [8], 0.85%; in test [9], 0.38%; in [10], 1.37%.

Regarding `CC1=C(C(=O)Nc2cc(Cl)c3[nH]ncc3c2)C(c2ccc(C(F)(F)F)cc2)CC(=O)N1` (stereo not given), the inhibition in test [1] came out at 1.05%; in test [2], 3.36%; in test [3], 6.05%; in test [4], 4.83%; in test [5] it was 5.04%; in [6], 4.45%. The inhibition in test [7] was 3.87%; in test [8], 0.65%; in [9] it was 2.37%; in [10] it was 3.77%.

The record behind these values is ChEMBL document CHEMBL1961873, “Compounds: GSK PKIS; Assays: Nanosyn kinase panel” (2012).
